Assay results as given in PubChem BioAssay AID651702 (NMMLSC, 2012).
The whole screen tested about 360,000 compounds, of which about 2,400 (0.67%) were called active. The entries come from a sample that favours actives as a whole. Unmarked numbers belong to inactive results.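 The calls were made as follows: active = inhibition above about 55% (limit read from the data); inconclusive = no clear call, values can overlap the other calls; inactive = the rest.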

Assay: LAMP-1 surface exposure blockers, TALL-104 cells – cell-based, flow cytometry, MLPCN library, primary screen (AID 651702)
Settings: TALL-104 LAMP-1 surface exposure, at 10 µM, hits give high values

Compound | inhibition
O=C1NC(=O)N(CCc2ccc(F)cc2)C(=O)/C1=C/C=C/c1ccccc1 | 57.4% (active)
O=[N+]([O-])c1ccc(C2C3C(c4ccccc4)=NC4(CCCCC4)N32)cc1 (stereo not given) | 0.6%
CCOC(=O)C1CN(C)CCC1=O (stereo not given) | -3.9%
CCOC(=O)[C@]12Cc3ccccc3[C@H]1N(C1CCCCC1)C(=O)c1cc(OC)ccc12 | 57.3% (active)
O=c1[nH]c(CN2CC=C(c3ccccc3)CC2)nc2scc(-c3cccs3)c12 | -1.3%
CCOC(=O)[C@]12Cc3cc(OC)ccc3[C@H]1N(C(C)C)C(=O)c1ccccc12 | 3.3%
COc1ccc(-n2c(O)c(C(C)=Nc3ccc4c(c3)CCC4)c(=O)[nH]c2=O)cc1 | -0.2%
Cc1cc(N2C(=O)C3CCCN3C2c2ccc(Cl)c(Cl)c2)no1 (stereo not given) | 1.1%
CCOP(=S)(OCC)C(O)CCCCCn1c(=O)c(F)cn(C2CCCO2)c1=O (stereo not given) | 1.5%
CN1CCC[C@@H]1CCO[C@](C)(c1ccccc1)c1ccc(Cl)cc1 | 3.8%
COCc1cc(OC(=O)N(C)C)nc(-c2ccc(C)c(Cl)c2)n1 | -8.4%
CN1CCC(OC(=O)c2cccc(F)c2)CC1 | -4.7%
O=C(Nc1cccc2ccccc12)N1CCC2(CC1)OCCO2 | -7.6%
COc1cc(-n2c(=S)[nH]c3ccc(C)cc3c2=O)c(Cl)cc1Cl | 1.2%
CCCCCCCCCCCCn1ccc(=N)cc1 | 27.1%
O=C1NC(=O)N(Cc2ccco2)C(=O)/C1=C\c1ccc(-c2ccc(F)cc2)o1 | 76.4% (active)
COc1ccc(Br)cc1CNCCc1cccc(Cl)c1 | 75.9% (active)
Cc1cccc(NC(=O)N2CC3CC(C2)c2cccc(=O)n2C3)c1 (stereo not given) | -2.7%
O=C(CCCn1c(=O)[nH]c2cc(Cl)ccc2c1=O)N1CCC2(CC1)OCCO2 | 2%
COc1ccc(CNCCc2c[nH]c3ccccc23)cc1OC | 21.9%
COc1ccccc1CN1CCN(C(=O)Cc2ccccc2)CC1 | 24.2%
COC(=O)C1=C(c2ccc(Cl)c(C(F)(F)F)c2)C[C@@H]2CC[C@H]1N2C(=O)NC(C)C | -10.7%
Cc1ccc(CN2CCCC(C(=O)c3ccc4c(c3)OCO4)C2)cc1C (stereo not given) | -2.3%
Cc1cccc(OP(=O)(Oc2cccc(C)c2)OC(c2ccccc2)C(F)(F)F)c1 (stereo not given) | 0.4%
O=C(CCNS(=O)(=O)c1ccccc1)Nc1ccc(Cl)cc1C(=O)c1ccccc1 | -5.4%
CCOc1ccc(-c2cc(C)[n+](CCN(CC)CC)c(-c3ccc(OCC)cc3)c2)cc1 | 77.5% (active)
OC1/C(=C/c2ccc(C(F)(F)F)cc2)N2CCC1CC2 (stereo not given) | -6.5%
COc1ccc(CNCCc2ccc3c(c2)OCO3)c(OC)c1OC | 5.7%
CC(=O)OC1C2(CC3N4C(=O)C5(CO)SSC4(CC31O)C(=O)N5C)OC(C)C(C)(C)C2=O (stereo not given) | 74.7% (active)
CNCC[C@H](Oc1ccc(C(F)(F)F)cc1)c1ccccc1 | 10%
